{
  "source": "PubChem BioAssay AID743398",
  "about": "(Broad Institute, 2014)",
  "note": "Among all 300,000 compounds or so, about 3,600 (1.2%) were called active. The list comes from a sample in which actives are over-represented; it also holds similar structures and randomly drawn compounds. A number with no mark means an inactive call. Cut-off read from the data, not from the text of the source: active = activation above about 30% (passing the limit was not always enough); inconclusive = no clear call, values can overlap the other calls.",
  "data": [
    {"assay": "activation of beta-catenin signaling reporter – cell-based, plate reader, single point, primary screen (AID 743398);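 note: 0% = neutral control wells and 100% = positive control wells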", "details": "Wnt/beta-catenin reporter cell assay, activator, at 9.35 µM, stronger effect = higher value", "values": [
      {"compound": "Cc1ccc(C(=O)NNC(=O)c2ccc3c(c2)OCCO3)cc1", "activation": "43.9% (active)"},
      {"compound": "CCOc1ccc(C2C(C#N)=C(N)N(N(C)C)C3=C2C(=O)CCC3)cc1", "note": "(stereo unspecified)", "activation": "6.29%"},
      {"compound": "CN(C)c1ccnc2sc(C(=O)c3ccccc3)c(N)c12", "activation": "79.3% (active)"},
      {"compound": "O=C(COC(=O)c1ccccc1)c1ccc2c(c1)OCCO2", "activation": "-3.49%"},
      {"compound": "C#CCN([C@@H](C)C(=O)OCC)S(=O)(=O)c1ccc(Br)cc1F", "activation": "-2.08%"},
      {"compound": "COc1cccc(C(O)c2nc3ccccc3n2C)c1", "note": "(stereo unspecified)", "activation": "47.8% (active)"},
      {"compound": "CCOC(=O)N1CCN(C(=O)C[C@@H]2C[C@@]3(C(=O)OC)CC(C)(C)CC=C3N(Cc3ccco3)C2=O)CC1", "activation": "0.171%"},
      {"compound": "COc1cccc(C(O)c2ncc(-c3ccc4ccccc4c3)[nH]2)c1", "note": "(stereo unspecified)", "activation": "0.0285%"},
      {"compound": "Cc1ccc(C(=O)CSc2nnc(Cn3nnc4ccccc43)n2C)cc1", "activation": "-0.352%"},
      {"compound": "COc1ccc(C2=NN(C(C)=O)C(c3ccccc3)C2)cc1", "note": "(stereo unspecified)", "activation": "3.24%"},
      {"compound": "O=C(N/N=C/c1ccc([N+](=O)[O-])o1)c1cn(-c2ccccc2)nc1-c1ccc(F)cc1", "activation": "-0.879%"},
      {"compound": "COC(=O)C1=C(C)N(Cc2ccc(C(F)(F)F)cc2)C(=NCc2ccccc2)NC1c1ccccc1C(F)(F)F", "note": "(stereo unspecified)", "activation": "-11.5%"},
      {"compound": "COc1ccc(-c2[nH]ncc2CN(C)Cc2cc(C)[nH]n2)c(F)c1", "activation": "-0.792%"},
      {"compound": "Cn1c(SCc2c(F)cccc2Cl)nnc1-c1cnccn1", "activation": "41.7% (active)"},
      {"compound": "CSc1ccc(CN2CCC2(C)C(=O)NCc2ccccc2Br)cc1", "note": "(stereo unspecified)", "activation": "-0.564%"},
      {"compound": "O=C(Nc1ccncc1)c1cc2ccccc2o1", "activation": "-4.19%"},
      {"compound": "c1ccc(CNCc2ccc(CNCc3ccccc3)cc2)cc1", "activation": "0.235%"},
      {"compound": "Cc1ccc(NC(=O)c2ccco2)cc1", "activation": "-2.54%"},
      {"compound": "O=C(N/N=C/c1ccc(O)cc1)/C(=C/c1ccc([N+](=O)[O-])cc1)NC(=O)c1ccccc1", "activation": "0.356%"},
      {"compound": "COC(=O)[C@H]1C[C@H](OC(=O)NCc2ccccc2)[C@@]2(O)CN(S(=O)(=O)c3ccc(C)cc3)CC2[C@H]1C(=O)OC", "note": "(stereo partly specified)", "activation": "0.0463%"},
      {"compound": "Cc1ccc(C(=O)N/C(=C/c2cccs2)C(=O)NCC2CCCO2)cc1", "note": "(stereo unspecified)", "activation": "-12.8%"}
    ]}
  ]
}
